For 4 compounds, outcome and AC50 results are on record in PubChem BioAssay (EPA / NIEHS).

The AC50 is the concentration giving half of the maximal activity seen.

What all share (conditions): mRNA level, 48 h; actives raise or lower the signal
Read-out in assay [1]: ATP-citrate lyase (ACLY), ACLY (gene 47)
The assay can be described thus: LTEA_HepaRG_ACLY: Life Technologies and Expression Analysis (LTEA) Assay for ATP-citrate lyase (ACLY) using HepaRG (AID 2283466). Summed up: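 HepaRG, 48 h exposure, 8-pt half-log dilutions (top 100 uM), 0.5% DMSO. Readout: ACLY mRNA, TaqMan qRT-PCR, housekeeping-normalized (ACTB/GAPDH/POLR2A). Bidirectional curve fit vs DMSO.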

Read-out in assay [2]: Alkaline Phosphatase, Placental (ALPP) gene, ALPP (gene 250)
Put plainly: LTEA_HepaRG_ALPP: Life Technologies and Expression Analysis (LTEA) Assay for Alkaline Phosphatase, Placental (ALPP) gene using HepaRG (AID 2283468). Summed up:
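Using human liver HepaRG cells, chemicals are tested in duplicate over 48 h at half-log concentrations topping at 100 uM; phenobarbital 1 mM serves as induction control. ALPP mRNA change by qRT-PCR, bidirectional fit against vehicle.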

Read-out in assay [3]: Bcl-2 (BAD) gene, BAD (gene 572)
The assay can be described thus: LTEA_HepaRG_BAD: Life Technologies and Expression Analysis (LTEA) Assay for Bcl-2 (BAD) gene using HepaRG (AID 2283469). The essentials: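 BAD transcript change, measured by qRT-PCR against three housekeeping genes and fitted in both directions relative to 0.5% DMSO, after 48 h chemical treatment of human HepaRG liver cells at concentrations up to 100 uM.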

Read-out in assay [4]: Bcl-2 (BAX) gene, BAX (gene 581)
Put plainly: LTEA_HepaRG_BAX: Life Technologies and Expression Analysis (LTEA) Assay for Bcl-2 (BAX) gene using HepaRG (AID 2283470). The essentials:
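HepaRG (human liver), 48 h exposure, duplicate wells. 8-pt curve, half-log from 100 uM, 0.5% DMSO. BAX transcript by TaqMan qRT-PCR; ACTB/GAPDH/POLR2A normalization; gain or loss vs DMSO baseline.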

Read-out in assay [5]: adenosine kinase (ADK) gene, ADK (gene 132)
Put plainly: LTEA_HepaRG_ADK: Life Technologies and Expression Analysis (LTEA) Assay for adenosine kinase (ADK) gene using HepaRG (AID 2283471). Summed up:
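Differentiated HepaRG cells dosed 48 h in serum-free induction medium, 0.5% DMSO vehicle, eight half-log concentrations from 100 uM, in duplicate. ADK mRNA by TaqMan qRT-PCR normalised to ACTB, GAPDH, POLR2A; bidirectional fit versus DMSO.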

Read-out in assay [6]: Alpha-fetoprotein (AFP) gene, AFP (gene 174)
Put plainly: LTEA_HepaRG_AFP: Life Technologies and Expression Analysis (LTEA) Assay for Alpha-fetoprotein (AFP) gene using HepaRG (AID 2283472). The essentials:
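HepaRG, single lot; 48 h post-plating -> serum-free induction medium; cpd 8-pt, 100 uM top, half-log, 0.5% DMSO, duplicate, 48 h. RNA -> qRT-PCR AFP, norm ACTB/GAPDH/POLR2A. Bidirectional fit vs DMSO.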

Read-out in the next assay: BCL2L11 (gene 10018)
Put plainly: LTEA_HepaRG_BCL2L11: Life Technologies and Expression Analysis (LTEA) Assay for Bcl-2 (BCL2L11) gene using HepaRG (AID 2283473). The essentials: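 Human hepatic HepaRG cultures are treated 48 h with test chemicals (maximum 100 uM, 0.5% DMSO vehicle). Expression of BCL2L11 is measured by qRT-PCR against ACTB, GAPDH and POLR2A, with activity in either direction scored relative to vehicle.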

Read-out in assay [7]: Apolipoprotein A-V (APOA5) gene, APOA5 (gene 116519)
Put plainly: LTEA_HepaRG_APOA5: Life Technologies and Expression Analysis (LTEA) Assay for Apolipoprotein A-V (APOA5) gene using HepaRG (AID 2283474). The essentials:
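Concentration-response of APOA5 expression in HepaRG: eight half-log doses to 100 uM, 48 h, qRT-PCR normalized to ACTB/GAPDH/POLR2A, bidirectional fitting with 0.5% DMSO as baseline.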

Read-out in assay [8]: Apoptosis regulator Bcl-2 (Homo sapiens) (UniProt P10415)
Put plainly: LTEA_HepaRG_BCL2: Life Technologies and Expression Analysis (LTEA) Assay for Bcl-2 gene using HepaRG (AID 2283475). Summed up: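 HepaRG, plated 48 h then switched to serum-free induction medium; dosed 48 h, 8 conc. (max 100 uM, half-log steps), duplicate, 0.5% DMSO. Lysis in RLT, RNA isolated, TaqMan qRT-PCR for BCL2; ACTB/GAPDH/POLR2A normalisation; bidirectional fit vs DMSO.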

Read-out in assay [9]: Bcl-2 (BID) gene, BID (gene 637)
Put plainly: LTEA_HepaRG_BID: Life Technologies and Expression Analysis (LTEA) Assay for Bcl-2 (BID) gene using HepaRG (AID 2283476). The essentials:
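Transcript levels of BID, measured by qRT-PCR and normalized to three housekeeping genes, were fitted bidirectionally against DMSO controls. Cells were HepaRG, dosed 48 h at up to 100 uM.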

Read-out in a further assay: Caspase-3 (Homo sapiens) (UniProt P42574)
Put plainly: LTEA_HepaRG_CASP3: Life Technologies and Expression Analysis (LTEA) Assay for cysteine-aspartic acid protease (CASP3) using HepaRG (AID 2283477). The essentials: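 Transcript-level assay: CASP3 mRNA in human HepaRG after 48 h treatment, eight half-log concentrations from 100 uM in 0.5% DMSO, quantified by qRT-PCR.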

Read-out in assay [10]: Cytochrome P450 (CYP24A1), CYP24A1 (gene 1591)
The assay can be described thus: LTEA_HepaRG_CYP24A1: Life Technologies and Expression Analysis (LTEA) Assay for Cytochrome P450 (CYP24A1) using HepaRG (AID 2283478). The essentials: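 Gene expression of CYP24A1 by TaqMan qRT-PCR in HepaRG after 48 h treatment, highest concentration 100 uM; activity fitted in both directions relative to DMSO vehicle.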

Read-out in assay [11]: Cytochrome P450 (CYP1A2), CYP1A2 (gene 1544)
Put plainly: LTEA_HepaRG_CYP1A2: Life Technologies and Expression Analysis (LTEA) Assay for Cytochrome P450 (CYP1A2) using HepaRG (AID 2283479). The essentials:
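In duplicate wells, HepaRG cultures maintained in 0.5% DMSO were treated 48 h across an 8-point, half-log series topping at 100 uM; phenobarbital (1 mM) served as induction control. Expression was read by qRT-PCR.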

Read-out in assay [12]: cysteine-aspartic acid protease (CASP8), CASP8 (gene 841)
Put plainly: LTEA_HepaRG_CASP8: Life Technologies and Expression Analysis (LTEA) Assay for cysteine-aspartic acid protease (CASP8) using HepaRG (AID 2283480). The essentials: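 HepaRG, 48 h exposure, duplicate wells; 8 conc, half-log from 100 uM, 0.5% DMSO. Serum-free induction medium. CASP8 mRNA by TaqMan qRT-PCR, norm. ACTB/GAPDH/POLR2A; gain/loss fitted vs DMSO.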

Read-out in assay [13]: Cytochrome P450 2C19 (Homo sapiens) (UniProt P33261)
Put plainly: LTEA_HepaRG_CYP2C19: Life Technologies and Expression Analysis (LTEA) Assay for CYP2C19 using HepaRG (AID 2283482). The essentials: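 Endpoint: CYP2C19 mRNA change, bidirectional fit vs 0.5% DMSO. Cells: HepaRG, 48 h exposure, eight-point series topping at 100 uM. Quantitation: qRT-PCR normalized to ACTB, GAPDH, POLR2A.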

Read-out in a further assay: CYP2C8 (gene 1558)
Put plainly: LTEA_HepaRG_CYP2C8: Life Technologies and Expression Analysis (LTEA) Assay for CYP2C8 using HepaRG (AID 2283483). Summed up:
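CYP2C8 mRNA induction or loss, by qRT-PCR normalized to ACTB/GAPDH/POLR2A, is read in HepaRG cells after 48 h treatment. Concentrations run from 100 uM down in half-log dilutions, with 0.5% DMSO as vehicle and baseline.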

Read-out in another assay: CYP2C9 (gene 1559)
Put plainly: LTEA_HepaRG_CYP2C9: Life Technologies and Expression Analysis (LTEA) Assay for CYP2C9 using HepaRG (AID 2283484). Summed up:
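Cells plated 48 h, switched to serum-free induction medium, then treated in duplicate for 48 h at eight concentrations (max 100 uM, 0.5% DMSO). RNA then analysed by qRT-PCR for CYP2C9; curves fitted in both directions relative to DMSO.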

Read-out in the next assay: CYP2E1 (gene 1571)
Put plainly: LTEA_HepaRG_CYP2E1: Life Technologies and Expression Analysis (LTEA) Assay for CYP2E1 using HepaRG (AID 2283485). Summed up: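 Human liver line HepaRG, plated 48 h, then serum-free induction medium + chemical x 48 h; 8-pt CRC from 100 uM, half-log, 0.5% DMSO, n=2. Readout: CYP2E1 mRNA qRT-PCR vs ACTB/GAPDH/POLR2A; bidirectional fit vs DMSO.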

SMILES strings stand for the structures. Calls of active or inactive are those of the source. The calls were made as follows: active = hit-call score of the fitted dose curve at least 0.9, where 1 is the maximum; inactive = score below 0.9.

Caspase-3 (Homo sapiens), sequence (P42574 whole entry, looked up): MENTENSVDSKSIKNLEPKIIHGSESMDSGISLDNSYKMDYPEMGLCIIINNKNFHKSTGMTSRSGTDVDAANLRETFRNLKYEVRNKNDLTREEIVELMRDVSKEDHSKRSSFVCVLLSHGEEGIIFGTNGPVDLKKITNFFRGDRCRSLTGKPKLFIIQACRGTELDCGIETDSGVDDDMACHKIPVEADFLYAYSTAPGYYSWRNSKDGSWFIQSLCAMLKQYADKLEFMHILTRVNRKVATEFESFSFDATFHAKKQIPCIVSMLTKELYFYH
Cytochrome P450 2C19 (Homo sapiens), sequence (P33261 whole entry, looked up): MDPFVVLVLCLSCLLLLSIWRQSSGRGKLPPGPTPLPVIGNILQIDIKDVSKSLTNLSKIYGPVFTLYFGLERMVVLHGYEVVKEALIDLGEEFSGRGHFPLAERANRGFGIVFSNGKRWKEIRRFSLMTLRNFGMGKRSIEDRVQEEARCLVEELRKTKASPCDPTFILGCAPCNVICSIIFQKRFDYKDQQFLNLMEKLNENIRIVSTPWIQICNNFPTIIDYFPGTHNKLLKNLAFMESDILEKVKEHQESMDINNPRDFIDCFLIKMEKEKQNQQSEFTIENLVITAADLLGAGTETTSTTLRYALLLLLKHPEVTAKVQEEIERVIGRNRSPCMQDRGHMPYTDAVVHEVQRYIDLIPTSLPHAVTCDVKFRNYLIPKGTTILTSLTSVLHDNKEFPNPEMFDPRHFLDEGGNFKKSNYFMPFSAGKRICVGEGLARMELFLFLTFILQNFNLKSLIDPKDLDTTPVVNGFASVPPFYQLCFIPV
Apoptosis regulator Bcl-2 (Homo sapiens), sequence (P10415 whole entry, looked up): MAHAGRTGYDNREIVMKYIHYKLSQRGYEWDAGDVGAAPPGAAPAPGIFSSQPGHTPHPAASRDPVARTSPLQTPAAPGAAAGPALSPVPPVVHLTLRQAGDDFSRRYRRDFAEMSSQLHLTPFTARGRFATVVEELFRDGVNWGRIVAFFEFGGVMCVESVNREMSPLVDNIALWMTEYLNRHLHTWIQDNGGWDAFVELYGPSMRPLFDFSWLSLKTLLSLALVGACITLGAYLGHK

With `COCc1nnc(-c2ccc[n+]([O-])c2)n1-c1c(Cl)c(Cl)cc2[nH]c(=O)c(=O)[nH]c12`, the compound was classed as inactive in assay [1], in assay [2], in assay [3], in [4], in assay [5] and in [6]. The result (with BCL2L11 (gene 10018); in [7]; in assay [8]; in assay [9]; in the assay with Caspase-3 (Homo sapiens); in [10]) was inactive. Moreover, the call (in assay [11]; in assay [12]; in [13]; in the assay with CYP2C8 (gene 1558); in the assay with CYP2C9 (gene 1559)) was inactive.
Regarding `CCCC(CCC)C(=O)O`, the result (in assay [1]; in assay [2]; in assay [3]; in [4]; in [6]; in the assay with BCL2L11 (gene 10018)) was inactive. For the same compound, the compound was called inactive (in assay [7]; in assay [8]; in [9]; with Caspase-3 (Homo sapiens); in [10]; in [11]). Moreover, the compound was called inactive (in assay [12]; in [13]; in the assay with CYP2C8 (gene 1558); with CYP2C9 (gene 1559)).
For the compound `CCCCCCCCCCCCCCCCOS(=O)(=O)O`, the compound was called inactive (in [1]; in assay [2]; in assay [3]; in [4]; with BCL2L11 (gene 10018); in assay [7]). Besides, the outcome (in assay [8]; in [9]; in the assay with Caspase-3 (Homo sapiens); in assay [10]; in assay [11]; in assay [12]) was inactive. Moreover, the result with CYP2C8 (gene 1558) and in the assay with CYP2C9 (gene 1559) was inactive. Moreover, the AC50 in [6] is 41.2 µM (active); in assay [13], 43.1 µM (active).
Consider `CCn1nc(C)c2c1C(=O)NCC(c1ccc(O)cc1)=N2`, for which the compound was classed as inactive (in assay [1]; in [2]; in [3]; in [4]; in [6]; with BCL2L11 (gene 10018)). Moreover, the outcome (in [7]; in [8]; in [9]; with Caspase-3 (Homo sapiens); in assay [10]; in [12]) was inactive. In addition, the call (in assay [13]; with CYP2C8 (gene 1558); with CYP2C9 (gene 1559); with CYP2E1 (gene 1571)) was inactive. Besides, the AC50 in assay [11] is 34.1 µM (active).
